The panel holds about 83,000 compounds, 20% with a hit somewhere; the sample as a whole holds those more often.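 Step 1: grow cells in 96-well plates. Step 2: add test compound at a single concentration. Step 3: incubate 48 h. Step 4: record percent growth.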 A number with no mark means an inactive call. Active and inactive are the calls of the source. The calls were made as follows: active = growth percent below 10; inactive = the rest.

The values below come from PubChem BioAssay (NCI).

Assay in all cases: NCI-60 one-dose screen, 48 h (100 = growth as untreated, 0 = no growth, -100 = all killed)
Holding throughout (details): 10 µM unless noted

The subject of assay [1] is NCI-H23 lung.
Assay [2] relates to NCI-H226 lung.
In assay [3] the test system is NCI-H322M lung.
The test system of assay [4] is HOP-62 NSCLC.
The subject of assay [5] is NCI-H460 lung.
Assay [6] has as its system HOP-92 NSCLC.
Assay [7] concerns NCI-H522 lung.
The subject of assay [8] is A549/ATCC NSCLC.
Assay [9] deals with 786-0 renal.
The subject of assay [10] is COLO 205 colon.

`O=c1[nH]c([C@@H]2CCCN2)nc2c1oc1ccc(Cl)cc12`: the growth in assay [1] was 60.7%; in [2], 51.8%; in assay [3], 56%; in assay [4], 47.2%; in assay [5], 34.4%; in assay [6], 39.8%. The growth in assay [7] was 24.7%; in [8], 37.9%; in assay [9], 84.4%; in assay [10], 12%.
Take `CNC(=O)c1cc(COc2nnc(Nc3ccc(Cl)cc3)c3ccoc23)ccn1`: the growth in [1] is 62.2%; in assay [2] it was 21.3%; in assay [3] it was 45.4%; in [4], -75.2% (active); in assay [5], 31.2%; in [6] it was -5.53% (active). Besides, the growth in assay [7] was 10.4%; in assay [8], 35.3%; in assay [9] it was -27.1% (active); in [10], 72.4%.
In the case of `CN1CCC(CNc2ccc3ncc(-c4cccc(OC(F)(F)F)c4)n3n2)CC1`, the growth in [1] is -14.9% (active); in [2], -8.6% (active); in assay [3] it was 8.29% (active); in assay [4], -53.1% (active); in [5] it was -45.8% (active); in [6], -56.8% (active). Besides, the growth is -69.7% (active) in assay [7], -38.4% (active) in assay [8], -81.6% (active) in assay [9] and -88.6% (active) in assay [10].
As for `CCCCCCCC(=O)SCC/C=C/[C@@H]1CC(=O)NCc2cc(ccn2)C2=N[C@@](C)(CS2)C(=O)N[C@@H](C(C)C)C(=O)O1`, the growth in assay [1] was 2.97% (active); in [2] it was -8.32% (active); in assay [3], -16.8% (active); in assay [4], -19% (active); in [5], 5.33% (active); in [6] it was -6.63% (active). Also, the growth is -13% (active) in assay [7], -6.82% (active) in [8], 12% in [9] and -56% (active) in [10].
As for `NC1=Nc2ccccc2N(O)N1`, the growth in assay [1] is 102%; in assay [2], 98.2%; in [3] it was 96.8%; in assay [4], 80.9%; in [5], 110%; in [6], 107%. Moreover, the growth in assay [7] is 71.7%; in [8] it was 74.3%; in assay [9] it was 101%; in assay [10] it was 105%.
Consider `COc1ccc(OC)c(NC2=C(SCCc3ccccc3)C(=O)c3ccccc3C2=O)c1`, for which the growth was 45.2% in [1]; 78.8% in [2]; 89.7% in [3]; 97.8% in [4]; 91.6% in assay [5]; 77.8% in assay [6]. Further, the growth is 73% in assay [7], 87.2% in [8], 100% in assay [9] and 95.6% in assay [10].
As for `NC(=O)N1N=C(c2ccc(Cl)cc2)CC1c1cn(-c2ccccc2)nc1-c1ccc(Cl)cc1` (stereo not given), the growth in assay [1] is 56.5%; in assay [2] it was 30.1%; in assay [3], 63.1%; in assay [4], 37.8%; in [5] it was 41.9%; in assay [6], 49.7%. The growth in [7] is 56.9%; in [8], 41.3%; in assay [9], -7.43% (active); in assay [10] it was 81.9%.
Regarding `COc1ccc(-c2ccc3c(N4CCOC[C@@H]4C)nc(N4CCOC[C@@H]4C)nc3n2)cc1CO`, the growth is 20.3% in assay [1]; -9.74% (active) in [2]; -5.27% (active) in assay [3]; -12.9% (active) in assay [4]; 8.4% (active) in assay [5]; -21.1% (active) in assay [6]. Besides, the growth in assay [7] is 8.31% (active); in assay [8] it was -12.6% (active); in [9], 2.33% (active); in [10], -14.1% (active).
As for `Cc1cc(Nc2nc(N[C@@H](C)c3ncc(F)cn3)ncc2Cl)n[nH]1`, the growth in assay [1] is 69.9%; in assay [2], 46.8%; in assay [3], 52.8%; in assay [4], 60.3%; in assay [5], 81.6%; in assay [6], 108%. The growth in assay [7] was 68.3%; in [8] it was 66.2%; in assay [9] it was 73.8%; in assay [10], 44.1%.
Take `CCNC(=O)C#Cc1ccc2c(C(=Nc3ccc(CN(C)C)cc3)c3ccccc3)c(O)[nH]c2c1`: the growth is 14% in assay [1]; 38.6% in assay [2]; 14.4% in assay [3]; 4.11% (active) in [4]; 16.5% in assay [5]; -66.8% (active) in assay [6]. The growth in assay [7] was 48.9%; in assay [8], 6.49% (active); in assay [9], 24.2%; in [10], -41% (active).
Take `O=C1C=CC2(NN=C(c3ccccc3)N2c2ccccc2)c2cccc(O)c21` (stereo not given): the growth is 9.65% (active) in assay [1]; 51.9% in assay [2]; 83.9% in [3]; 21.5% in assay [4]; 34.1% in assay [5]; 117% in [6]. Further, the growth is 28.7% in assay [7], 14.8% in assay [8], 102% in assay [9] and 80.8% in assay [10].
Consider `COc1cnc2c(c1)C(=O)c1c-2n(CCCN2CCC(N)CC2)c(=O)c2cc([N+](=O)[O-])ccc12`, for which the growth in [1] was 38.4%; in [2], 35.7%; in assay [3], 52.8%; in [4], 30.6%; in assay [5] it was 11.2%; in [6], 67.1%. Further, the growth in [7] is 42.2%; in assay [8] it was 23%; in [9], 36.2%; in [10] it was 58.2%.
Regarding `CC[n+]1c(/C=C/C=C2\N(C)c3ccccc3C2(C)C)sc2ccccc21`, the growth was 20% in assay [1]; 20% in assay [2]; 25.6% in assay [3]; 11.7% in assay [4]; 7.56% (active) in assay [5]; -3.67% (active) in assay [6]. Moreover, the growth in [7] is 9.12% (active); in [8], 11.9%; in [9], 14.8%; in assay [10] it was -59.2% (active).
